Assay results from ChEMBL document CHEMBL4513216, “Probing the Open Global Health Chemical Diversity Library for Multistage-Active Starting Points for Next-Generation Antimalarials” (ACS Infect Dis, 2020).
Hit rate of the full screen: of about 69,000 compounds, about 8,600 (12%) showed an effect of 50% or more. The list comes from a sample in which strong results are over-represented; it also holds similar structures and randomly drawn compounds.

Tested on: Plasmodium berghei
Assay: Screen against P. berghei liver stage (PbLuc), transformed with Luciferase, at 10uM
Type: functional, HepG2
Details: tested at 10 uM

Row | SMILES | INHIBITION [%]
1 | O=C1CC[C@@H]2[C@@H](CCN2C(=O)C2CCOCC2)N1CC1CC1 | 18.5
2 | Cc1ocnc1C(=O)N(C)[C@@H]1CCC[C@@H](N2CCCC2)[C@@H]1O | 39.3
3 | CCn1cnc(NC(=O)N2CCC(c3ccc(F)cc3)C2)n1 (stereo not given) | 31.6
4 | CCn1cc(CNCCNc2ncc(Cl)cc2Cl)cn1 | 15.7
5 | c1cc2c(cc1CN1CCN(Cc3noc(C4CC4)n3)CC1)OCO2 | -28
6 | Cc1c(CC(=O)N2CCSCC2)nnn1-c1cccc(Cl)c1 | 3.46
7 | Cc1nnc(NC(=O)NCc2ccc(N3CCC(C)CC3)nc2)s1 | 33.3
8 | CN1C[C@H]2CC[C@@H](C1)N(Cc1ccccc1OCCN1CCOCC1)C2 | -154
9 | O=C(c1cnccn1)N1CCN2C[C@H](OCc3ccccc3F)C[C@H]2C1 | 59.8
10 | CC(C)CN1CC2(CCN(C(=O)C3CNC(=O)N3)CC2)CC1=O (stereo not given) | 53
11 | CN1CCCN(C(=O)NCCOc2ccc3c(c2)OCO3)CC1 | 33.3
12 | Cc1ccc(OCC(=O)Nc2cc(C(=O)O)cc(S(C)(=O)=O)c2)cc1C | 45.6
13 | COc1cc(CN[C@@H]2COC[C@H]2Cc2cc(C)no2)cc(OC)c1 | 40
14 | COC(=O)C(C)N1CCCc2cc(OC)ccc2C1 (stereo not given) | 59.2
15 | CCOn1c(SC(C)C)nc2ccccc2c1=O | 56.3
16 | Cc1cc(N[C@H]2CCCN(Cc3ccccc3)C2)n2nc(C)cc2n1 | 63.7
17 | CC(C)Cn1cnc2ccc(NC(=O)CCCn3cccn3)cc2c1=O | 13.2
18 | CO[C@@H]1CO[C@@]2(CCN(C(=O)COc3ccccc3C)C2)C1 | 71
19 | Cn1cc(C2=NOC(C(=O)NC3(c4ccccc4)CCCC3)C2)cn1 (stereo not given) | -6.975
20 | CNC(=O)CCc1cc(C)nc(C2CCN(c3ccccc3)CC2)c1 | 20.24
21 | CNC(=O)[C@@H]1COC[C@H]2CN(C(=O)c3cccc(OC)c3)C[C@H]21 | 33.4
22 | Cc1cccc(OCCC(=O)N2CCN(CC(=O)NC3CC3)CC2)c1C | 33.8
23 | Cc1nc(CN(C)c2nccc(C(F)(F)F)n2)cs1 | 50.1
24 | OCCC1CN(c2ncnc3[nH]cnc23)CCN1Cc1ccccc1F (stereo not given) | 10.3
25 | Cc1nnc(NC(=O)CN2CCc3nn(C)c(=O)cc3C2)s1 | 62.9
26 | COCC1CCCCN1C(=O)c1cc(Cn2ccc3ccccc32)[nH]n1 (stereo not given) | -14.9
27 | Cc1c[nH]nc1C1CCN(S(=O)(=O)N(C)C)C1 (stereo not given) | -9.32
28 | Cc1cccc(CN2CC[C@H]3C[C@H](C)O[C@@H]3C2)n1 | 56.7

Row | SMILES | INHIBITION [%]
29 | O=C(NCCCNC(=O)c1cccc(O)c1)NCc1ccccc1F | -1.58
30 | CCc1cnc(N2C[C@@H]3C[C@H](C(=O)N4CCOCC4)[C@H](C2)O3)nc1 | 28.5
31 | O=C([C@H]1CC[C@@H]2[C@@H](CCN2C2CCCCC2)O1)N1CCOCC1 | 20.6
32 | COc1ccccc1C(C)NC(=O)N1CCC(n2cncn2)CC1 (stereo not given) | 11.2
33 | CC(Cn1cncn1)Nc1ccc(-c2nccn2C)nn1 (stereo not given) | 9.91
34 | CC(C)c1noc(CN2CCN(C(=O)c3ccc(F)cc3)CC2)n1 | 16.8
35 | O=S(=O)(c1cccs1)N1Cc2nc(CN3CCCCC3)oc2C1 | 19.5
36 | CC(=O)N1CCN(Cc2ccsc2)CC2(CC(=O)N(C)C2)C1 (stereo not given) | 16.1
37 | O=C1CC(c2ccc(O)cc2)c2c(n3ccsc3nc2=O)N1 (stereo not given) | 2.66
38 | Cc1nn(C(C)(C)C)c(=O)n1CC(=O)NC(C)(C)C | -53.6
39 | CC(NC(=O)C1CCCC1)c1nc(-c2ccccc2)c[nH]1 (stereo not given) | 31.7
40 | CCN(C)c1ncnc2c1CCN(C(=O)N1CCCC1)CC2 | -21.3
41 | CN(C)C(=O)COCc1cncc2c1CCN(C1CCOCC1)C2 | 4.68
42 | CN(Cc1cc2c(cc1OC(F)F)OCO2)Cc1nccn1C | 43.6
43 | CCCC(NC(=O)c1cncc(C)c1)c1nnn[nH]1 (stereo not given) | 23.5
44 | CN1CC2(CCN(Cc3cccc(C#N)c3)CC2)CC1=O | 43.1
45 | Cc1ccc(N2CCC3(CCC(=O)N3Cc3ccncc3)CC2)nn1 | 3.17
46 | CC(=O)N(Cc1ncc(C)o1)C1CCN(CCn2cccn2)C1 (stereo not given) | 40.8
47 | OCC1CCCN1c1cc(NCCc2ccsc2)ncn1 (stereo not given) | 66.3
48 | CN(c1ncc(C(=O)Nc2ccccc2)c(N)n1)C1CCCCC1 | 47.2
49 | CCOc1ncccc1NC(=O)N1CCCC(CNC(N)=O)C1 (stereo not given) | 22.8
50 | CO[C@@]1(C)C[C@@H](O)C12CCN(C(=O)C1(c3ccccc3F)CC1)CC2 | 32.5
51 | Cc1ccc(C(=O)N2CCOCC3(CCN(C4CCOCC4)C3)C2)o1 (stereo not given) | 14.1
52 | Cn1ncc(N2CCC(CNC3CC(c4ccccc4)C3)CC2)cc1=O (stereo not given) | 63.7
53 | NC(=O)CN1CC2(CCC1=O)CCN(Cc1ccc(F)cc1Cl)CC2 | 31.7
54 | CCC(CN1CCCC1)n1cncc1-c1cnn(-c2ccc(F)cc2)c1 (stereo not given) | 43.55
55 | O=C(Cc1ccc2c(c1)OCCO2)NC1CCCCC1 | -53.2
